Laboratory results: PubChem BioAssay AID1159580 (chemical genetic matrix, 2015)
Where “and” joins values, the source holds several entries; their conditions need not be identical. Equal values may be shown once. The campaign covered roughly 5,500 compounds. About 2,000 (36%) were called active. Inconclusive results (about 18%) are left out. Rule as the data show it: active = normalized growth mostly below about 0.91 (no sharp cut-off); inconclusive = no clear call, values can overlap the other calls; inactive = mostly above about 0.92. Some of the results follow.

Experiment: chemical genetic growth profiling, strain panel (AID 1159580);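 also: tested at 20 µM; growth read once vehicle control cultures reached saturation at 30 °C; 1 = growth at the plate median or of vehicle wells; lower values mean less growth of the strain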
Settings: S. cerevisiae deletion strains, growth OD

Measured: normalized growth

CC(C)(C)NCC(O)c1ccc(O)c(CO)c1 (stereo not given)
inactive: locus YAL013W, strain DEP1, stronger effect = lower value 1 and 1.04 | locus YAL021C, strain ccr4, stronger effect = lower value 1.02 | locus YAL026C, strain drs2, stronger effect = lower value 1.02 | locus YAL030W, strain snc1, stronger effect = lower value 1.02 | locus YAL040C, strain CLN3, stronger effect = lower value 0.991 and 1.01 | locus YBL061C, strain skt5, stronger effect = lower value 1.02 | locus YBR009C, strain hhf1, stronger effect = lower value 0.998 | locus YBR021W, strain FUR4, stronger effect = lower value 1.01 | locus YBR023C, strain chs3, stronger effect = lower value 1.01 | locus YBR171W, strain sec66, stronger effect = lower value 1.02 | locus YBR229C, strain ROT2, stronger effect = lower value 1 | locus YBR231C, strain swc5, stronger effect = lower value 1.01 | locus YBR279W, strain paf1, stronger effect = lower value 1.01 | locus YCL011C, strain gbp2, stronger effect = lower value 0.998 | locus YCL016C, strain dcc1, stronger effect = lower value 1.02 | locus YCL029C, strain bik1, stronger effect = lower value 1.01 | locus YCL061C, strain MRC1 (second series), stronger effect = lower value 1 and 1.01 | locus YCL061C, strain MRC1, stronger effect = lower value 1 | locus YCL069W, strain vba3, stronger effect = lower value 1.02 | locus YCR088W, strain abp1, stronger effect = lower value 1.01 | locus YDL005C, strain med2, stronger effect = lower value 1.01 | locus YDL035C, strain GPR1, stronger effect = lower value 1.04 | locus YDL040C, strain nat1, stronger effect = lower value 1 | locus YDL074C, strain BRE1, stronger effect = lower value 1.06 | locus YDL101C, strain DUN1, stronger effect = lower value 1.01 | locus YDL134C, strain PPH21, stronger effect = lower value 1 | locus YDL185W, strain tfp1, stronger effect = lower value 1.02 | locus YDL192W, strain arf1, stronger effect = lower value 1.02 | locus YDR001C, strain nth1, stronger effect = lower value 1.01 | locus YDR069C, strain doa4, stronger effect = lower value 0.998 | locus YDR101C, strain arx1, stronger effect = lower value 0.972 | locus YDR137W, strain rgp1, stronger effect = lower value 1.01 | locus YDR150W, strain NUM1, stronger effect = lower value 1.01 | locus YDR159W, strain sac3, stronger effect = lower value 0.99 | locus YDR162C, strain NBP2, stronger effect = lower value 1.03 | locus YDR195W, strain ref2 0.99 | locus YDR297W, strain sur2, stronger effect = lower value 1.01 | locus YDR318W, strain mcm21, stronger effect = lower value 1.02 | locus YDR334W, strain swr1, stronger effect = lower value 0.995 | locus YDR335W, strain msn5, stronger effect = lower value 1.02 | locus YDR363W, strain ESC2, stronger effect = lower value 1.03 | locus YDR388W, stronger effect = lower value 1.02 | locus YDR392W, strain spt3, stronger effect = lower value 0.981 | locus YDR502C, strain sam2, stronger effect = lower value 1.02 | locus YEL003W, strain gim4, stronger effect = lower value 1.01 | locus YEL037C, strain rad23, stronger effect = lower value 1.01 | locus YEL061C, strain CIN8 (second series), stronger effect = lower value 1 | locus YEL061C, strain CIN8, stronger effect = lower value 1.01 | locus YER002W, strain NOP16, stronger effect = lower value 0.988 and 1.03 | locus YER015W, strain faa2, stronger effect = lower value 1.02 | locus YER016W, strain bim1, stronger effect = lower value 1.03 | locus YER110C, stronger effect = lower value 1.02 | locus YER111C, strain swi4, stronger effect = lower value 1.01 | locus YER155C, strain BEM2 (second series), stronger effect = lower value 0.982 | locus YER155C, strain BEM2, stronger effect = lower value 1.01 | locus YER167W, strain BCK2, stronger effect = lower value 1.02 | locus YFR010W, strain ubp6, stronger effect = lower value 1.01 | locus YGL078C, strain dbp3, stronger effect = lower value 1.03 | locus YGL086W, strain mad1, stronger effect = lower value 1.01 | locus YGL167C, strain pmr1, stronger effect = lower value 1.02 | locus YGL173C, strain kem1, stronger effect = lower value 1.01 | locus YGL227W, strain vid30, stronger effect = lower value 0.989 | locus YGL240W, strain doc1, stronger effect = lower value 1.02 | locus YGL248W, strain PDE1, stronger effect = lower value 0.998 | locus YGL253W, strain hxk2, stronger effect = lower value 1.01 | locus YGR078C, strain PAC10, stronger effect = lower value 1.02 | locus YGR135W, strain pre9, stronger effect = lower value 1.06 | locus YGR229C, strain SMI1, stronger effect = lower value 1.02 and 1.05 | locus YGR252W, strain gcn5, stronger effect = lower value 1.12 | locus YHR013C, strain ard1, stronger effect = lower value 1.01 | locus YHR027C, strain rpn1, stronger effect = lower value 1.01 | locus YHR030C, strain SLT2, stronger effect = lower value 1.01 and 1.03 | locus YHR079C, strain IRE1 (second series), stronger effect = lower value 1.01 | locus YHR079C, strain IRE1, stronger effect = lower value 1.03 | locus YHR094C, strain hxt1, stronger effect = lower value 1.02 | locus YHR129C, strain ARP1, stronger effect = lower value 1.02 | locus YHR142W, strain chs7, stronger effect = lower value 1 | locus YHR200W, strain rpn10, stronger effect = lower value 1.02 | locus YIL066C, strain RNR3, stronger effect = lower value 1.01 | locus YIL073C, strain SPO22, stronger effect = lower value 1.1 | locus YIL125W, strain kgd1, stronger effect = lower value 1.01 | locus YIR030C, strain dcg1, stronger effect = lower value 1.02 | locus YJL092W, strain hpr5, stronger effect = lower value 1.01 | locus YJL095W, strain BCK1 (second series), stronger effect = lower value 1.03 | locus YJL095W, strain BCK1, stronger effect = lower value 1.01 and 1.03 | locus YJL115W, strain asf1, stronger effect = lower value 1.04 | locus YJL129C, strain trk1, stronger effect = lower value 1 | locus YJL134W, strain LCB3, stronger effect = lower value 1.02 | locus YJL154C, strain vps35, stronger effect = lower value 1.02 | locus YJL164C, strain tpk1, stronger effect = lower value 1 | locus YJL166W, strain qcr8, stronger effect = lower value 0.999 | locus YJL168C, strain set2, stronger effect = lower value 1.01 | locus YJL187C, strain SWE1 (second series), stronger effect = lower value 0.996 | locus YJR043C, strain POL32, stronger effect = lower value 1.03 | locus YJR066W, strain TOR1, stronger effect = lower value 0.979
